From the supplement of paper PMC11732987, “Enantioselective OTUD7B fragment discovery through chemoproteomics screening and high-throughput optimisation” (Communications Chemistry, 2025)

Legend:
Assay in all cases: log2 ratio of Biotin-Ahx-Ub-VS probe labelling (fragment/DMSO); higher = less target engagement (more negative = stronger competition), active = hit call of the paper (q ≤ 0.05, log2 ratio ≤ -1)
Conditions in all cases: compound concentration: 200 uM; treatment time: 3 h
USP9X = USP9X (UniProt Q93008)
How it was run: (§1)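 Using Biotin-Ahx-Ub-VS at 0.5 µM final for 1 h, DUBs were labelled in HEK293T lysate (495 µg per sample) that had first been treated in triplicate with fragment at 200 µM or vehicle for 3 h. NeutrAvidin enrichment, LysC and trypsin digestion and diaPASEF LC-MS/MS followed. Spectronaut label-free quantities were global-median-normalised. Values are average log2 fragment/vehicle ratios by unpaired t-test, using proteins with ≥2 unique peptides.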

UniProt O00487 = target: UniProt O00487
How it was run: as §1

UniProt O00507 = target: UniProt O00507
How it was run: as §1

UniProt P51784 = target: UniProt P51784
How it was run: as §1

UniProt Q5T2D3 = target: T1, UniProt Q5T2D3
T1 sequence (whole entry): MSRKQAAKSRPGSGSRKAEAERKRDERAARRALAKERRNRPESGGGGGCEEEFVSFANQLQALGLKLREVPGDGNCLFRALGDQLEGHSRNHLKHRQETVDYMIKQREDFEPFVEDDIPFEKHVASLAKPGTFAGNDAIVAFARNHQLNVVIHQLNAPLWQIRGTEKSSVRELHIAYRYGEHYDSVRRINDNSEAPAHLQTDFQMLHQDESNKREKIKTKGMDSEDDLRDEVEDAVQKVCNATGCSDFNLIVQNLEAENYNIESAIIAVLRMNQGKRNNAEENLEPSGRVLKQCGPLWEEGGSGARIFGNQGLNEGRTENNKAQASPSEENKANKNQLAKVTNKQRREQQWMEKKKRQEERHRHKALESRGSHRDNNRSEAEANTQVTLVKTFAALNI
How it was run: as §1

UniProt Q8TE49 = target: T2, UniProt Q8TE49
T2 sequence (whole entry): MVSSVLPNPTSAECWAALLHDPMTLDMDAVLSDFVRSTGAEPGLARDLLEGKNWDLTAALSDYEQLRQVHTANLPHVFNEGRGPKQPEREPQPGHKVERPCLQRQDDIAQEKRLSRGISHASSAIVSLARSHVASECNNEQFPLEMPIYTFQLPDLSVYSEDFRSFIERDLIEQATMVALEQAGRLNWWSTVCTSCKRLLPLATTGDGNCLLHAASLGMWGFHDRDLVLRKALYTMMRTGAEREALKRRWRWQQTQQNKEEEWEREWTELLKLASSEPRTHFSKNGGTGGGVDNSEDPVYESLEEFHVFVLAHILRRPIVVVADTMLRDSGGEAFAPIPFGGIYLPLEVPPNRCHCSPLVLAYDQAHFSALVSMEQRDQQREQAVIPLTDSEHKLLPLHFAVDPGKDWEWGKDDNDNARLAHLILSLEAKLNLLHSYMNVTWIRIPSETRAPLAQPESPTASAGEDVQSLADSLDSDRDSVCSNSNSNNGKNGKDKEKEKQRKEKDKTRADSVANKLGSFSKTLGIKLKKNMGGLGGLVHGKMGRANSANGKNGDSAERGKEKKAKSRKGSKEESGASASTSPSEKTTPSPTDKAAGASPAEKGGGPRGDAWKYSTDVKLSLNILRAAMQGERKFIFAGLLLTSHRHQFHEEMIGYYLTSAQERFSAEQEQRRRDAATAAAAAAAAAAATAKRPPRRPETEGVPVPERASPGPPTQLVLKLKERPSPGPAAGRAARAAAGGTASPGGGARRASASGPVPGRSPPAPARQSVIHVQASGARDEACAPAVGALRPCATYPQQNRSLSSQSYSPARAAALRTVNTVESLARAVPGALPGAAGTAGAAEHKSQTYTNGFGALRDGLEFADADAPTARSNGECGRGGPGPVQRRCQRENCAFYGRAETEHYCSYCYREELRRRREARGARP
How it was run: as §1

UniProt Q9P2H5 = target: T3, UniProt Q9P2H5
T3 sequence (whole entry): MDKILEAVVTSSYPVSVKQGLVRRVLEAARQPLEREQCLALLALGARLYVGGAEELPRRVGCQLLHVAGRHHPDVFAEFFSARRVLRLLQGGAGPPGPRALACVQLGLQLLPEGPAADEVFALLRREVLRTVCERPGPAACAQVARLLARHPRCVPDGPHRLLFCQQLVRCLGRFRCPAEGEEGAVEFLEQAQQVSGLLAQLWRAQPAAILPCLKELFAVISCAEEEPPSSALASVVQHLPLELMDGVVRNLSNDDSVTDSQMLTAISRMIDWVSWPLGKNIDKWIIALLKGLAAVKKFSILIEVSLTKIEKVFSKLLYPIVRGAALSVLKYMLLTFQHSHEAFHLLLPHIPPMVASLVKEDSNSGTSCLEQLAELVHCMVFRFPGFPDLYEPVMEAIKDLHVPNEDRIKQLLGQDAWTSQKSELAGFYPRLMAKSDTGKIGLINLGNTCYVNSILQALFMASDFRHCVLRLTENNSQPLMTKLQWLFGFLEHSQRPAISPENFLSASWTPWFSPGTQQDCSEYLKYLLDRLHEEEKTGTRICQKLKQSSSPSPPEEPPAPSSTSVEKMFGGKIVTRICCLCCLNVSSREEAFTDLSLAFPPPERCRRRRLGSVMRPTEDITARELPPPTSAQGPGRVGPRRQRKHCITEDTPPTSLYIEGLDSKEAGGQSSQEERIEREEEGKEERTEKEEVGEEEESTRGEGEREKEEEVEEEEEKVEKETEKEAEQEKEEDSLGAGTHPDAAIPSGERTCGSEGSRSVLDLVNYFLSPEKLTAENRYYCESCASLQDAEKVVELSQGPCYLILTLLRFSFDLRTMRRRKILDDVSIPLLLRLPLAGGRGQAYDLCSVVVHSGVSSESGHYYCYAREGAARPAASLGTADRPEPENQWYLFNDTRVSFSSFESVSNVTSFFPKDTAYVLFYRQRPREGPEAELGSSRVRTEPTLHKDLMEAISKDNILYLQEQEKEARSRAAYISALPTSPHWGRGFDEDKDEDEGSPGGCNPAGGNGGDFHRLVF
How it was run: as §1

UniProt Q9UGI0 = target: T4, UniProt Q9UGI0
T4 sequence (whole entry): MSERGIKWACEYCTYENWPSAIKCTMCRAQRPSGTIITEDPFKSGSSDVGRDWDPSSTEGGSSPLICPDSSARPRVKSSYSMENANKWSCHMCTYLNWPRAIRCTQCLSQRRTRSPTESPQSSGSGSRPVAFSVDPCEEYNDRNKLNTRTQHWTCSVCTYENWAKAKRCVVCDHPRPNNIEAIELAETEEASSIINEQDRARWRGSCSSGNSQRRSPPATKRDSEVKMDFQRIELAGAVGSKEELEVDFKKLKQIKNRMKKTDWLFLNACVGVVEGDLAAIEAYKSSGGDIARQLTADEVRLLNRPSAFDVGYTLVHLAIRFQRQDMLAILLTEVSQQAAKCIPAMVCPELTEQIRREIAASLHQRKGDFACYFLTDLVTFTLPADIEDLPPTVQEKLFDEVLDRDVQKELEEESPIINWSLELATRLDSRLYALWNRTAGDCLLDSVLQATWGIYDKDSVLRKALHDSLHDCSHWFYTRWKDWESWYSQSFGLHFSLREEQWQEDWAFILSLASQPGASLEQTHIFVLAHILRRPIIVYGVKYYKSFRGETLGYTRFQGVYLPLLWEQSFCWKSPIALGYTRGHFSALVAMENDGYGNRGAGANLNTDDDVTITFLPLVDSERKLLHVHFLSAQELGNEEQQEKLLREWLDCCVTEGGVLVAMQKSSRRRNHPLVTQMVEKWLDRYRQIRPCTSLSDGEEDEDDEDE
How it was run: as §1

YOD1 = target: T5, YOD1 (UniProt Q5VVQ6)
T5 sequence (whole entry): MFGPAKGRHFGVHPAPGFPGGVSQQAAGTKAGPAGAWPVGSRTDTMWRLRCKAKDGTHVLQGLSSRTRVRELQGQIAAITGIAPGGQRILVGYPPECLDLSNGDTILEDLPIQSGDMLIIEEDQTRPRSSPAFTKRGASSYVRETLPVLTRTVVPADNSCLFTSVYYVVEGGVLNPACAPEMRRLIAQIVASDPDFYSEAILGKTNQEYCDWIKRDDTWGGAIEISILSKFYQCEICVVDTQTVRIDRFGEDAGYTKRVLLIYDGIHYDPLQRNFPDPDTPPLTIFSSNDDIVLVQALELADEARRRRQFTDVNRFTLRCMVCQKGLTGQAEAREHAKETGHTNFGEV
How it was run: as §1

Measured: log2 ratio of Biotin-Ahx-Ub-VS probe labelling

Chain of UniProt O00487 (O00487 whole entry): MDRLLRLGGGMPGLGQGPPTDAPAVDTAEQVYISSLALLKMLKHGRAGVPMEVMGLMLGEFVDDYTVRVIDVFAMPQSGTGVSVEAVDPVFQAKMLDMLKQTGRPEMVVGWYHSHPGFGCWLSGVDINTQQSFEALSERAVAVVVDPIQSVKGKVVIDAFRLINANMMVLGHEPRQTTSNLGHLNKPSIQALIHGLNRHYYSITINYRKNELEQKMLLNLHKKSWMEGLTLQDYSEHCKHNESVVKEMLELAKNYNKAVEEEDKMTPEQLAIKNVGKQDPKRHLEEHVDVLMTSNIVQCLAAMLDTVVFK
Chain of USP9X (Q93008 whole entry, the tested form may be a part): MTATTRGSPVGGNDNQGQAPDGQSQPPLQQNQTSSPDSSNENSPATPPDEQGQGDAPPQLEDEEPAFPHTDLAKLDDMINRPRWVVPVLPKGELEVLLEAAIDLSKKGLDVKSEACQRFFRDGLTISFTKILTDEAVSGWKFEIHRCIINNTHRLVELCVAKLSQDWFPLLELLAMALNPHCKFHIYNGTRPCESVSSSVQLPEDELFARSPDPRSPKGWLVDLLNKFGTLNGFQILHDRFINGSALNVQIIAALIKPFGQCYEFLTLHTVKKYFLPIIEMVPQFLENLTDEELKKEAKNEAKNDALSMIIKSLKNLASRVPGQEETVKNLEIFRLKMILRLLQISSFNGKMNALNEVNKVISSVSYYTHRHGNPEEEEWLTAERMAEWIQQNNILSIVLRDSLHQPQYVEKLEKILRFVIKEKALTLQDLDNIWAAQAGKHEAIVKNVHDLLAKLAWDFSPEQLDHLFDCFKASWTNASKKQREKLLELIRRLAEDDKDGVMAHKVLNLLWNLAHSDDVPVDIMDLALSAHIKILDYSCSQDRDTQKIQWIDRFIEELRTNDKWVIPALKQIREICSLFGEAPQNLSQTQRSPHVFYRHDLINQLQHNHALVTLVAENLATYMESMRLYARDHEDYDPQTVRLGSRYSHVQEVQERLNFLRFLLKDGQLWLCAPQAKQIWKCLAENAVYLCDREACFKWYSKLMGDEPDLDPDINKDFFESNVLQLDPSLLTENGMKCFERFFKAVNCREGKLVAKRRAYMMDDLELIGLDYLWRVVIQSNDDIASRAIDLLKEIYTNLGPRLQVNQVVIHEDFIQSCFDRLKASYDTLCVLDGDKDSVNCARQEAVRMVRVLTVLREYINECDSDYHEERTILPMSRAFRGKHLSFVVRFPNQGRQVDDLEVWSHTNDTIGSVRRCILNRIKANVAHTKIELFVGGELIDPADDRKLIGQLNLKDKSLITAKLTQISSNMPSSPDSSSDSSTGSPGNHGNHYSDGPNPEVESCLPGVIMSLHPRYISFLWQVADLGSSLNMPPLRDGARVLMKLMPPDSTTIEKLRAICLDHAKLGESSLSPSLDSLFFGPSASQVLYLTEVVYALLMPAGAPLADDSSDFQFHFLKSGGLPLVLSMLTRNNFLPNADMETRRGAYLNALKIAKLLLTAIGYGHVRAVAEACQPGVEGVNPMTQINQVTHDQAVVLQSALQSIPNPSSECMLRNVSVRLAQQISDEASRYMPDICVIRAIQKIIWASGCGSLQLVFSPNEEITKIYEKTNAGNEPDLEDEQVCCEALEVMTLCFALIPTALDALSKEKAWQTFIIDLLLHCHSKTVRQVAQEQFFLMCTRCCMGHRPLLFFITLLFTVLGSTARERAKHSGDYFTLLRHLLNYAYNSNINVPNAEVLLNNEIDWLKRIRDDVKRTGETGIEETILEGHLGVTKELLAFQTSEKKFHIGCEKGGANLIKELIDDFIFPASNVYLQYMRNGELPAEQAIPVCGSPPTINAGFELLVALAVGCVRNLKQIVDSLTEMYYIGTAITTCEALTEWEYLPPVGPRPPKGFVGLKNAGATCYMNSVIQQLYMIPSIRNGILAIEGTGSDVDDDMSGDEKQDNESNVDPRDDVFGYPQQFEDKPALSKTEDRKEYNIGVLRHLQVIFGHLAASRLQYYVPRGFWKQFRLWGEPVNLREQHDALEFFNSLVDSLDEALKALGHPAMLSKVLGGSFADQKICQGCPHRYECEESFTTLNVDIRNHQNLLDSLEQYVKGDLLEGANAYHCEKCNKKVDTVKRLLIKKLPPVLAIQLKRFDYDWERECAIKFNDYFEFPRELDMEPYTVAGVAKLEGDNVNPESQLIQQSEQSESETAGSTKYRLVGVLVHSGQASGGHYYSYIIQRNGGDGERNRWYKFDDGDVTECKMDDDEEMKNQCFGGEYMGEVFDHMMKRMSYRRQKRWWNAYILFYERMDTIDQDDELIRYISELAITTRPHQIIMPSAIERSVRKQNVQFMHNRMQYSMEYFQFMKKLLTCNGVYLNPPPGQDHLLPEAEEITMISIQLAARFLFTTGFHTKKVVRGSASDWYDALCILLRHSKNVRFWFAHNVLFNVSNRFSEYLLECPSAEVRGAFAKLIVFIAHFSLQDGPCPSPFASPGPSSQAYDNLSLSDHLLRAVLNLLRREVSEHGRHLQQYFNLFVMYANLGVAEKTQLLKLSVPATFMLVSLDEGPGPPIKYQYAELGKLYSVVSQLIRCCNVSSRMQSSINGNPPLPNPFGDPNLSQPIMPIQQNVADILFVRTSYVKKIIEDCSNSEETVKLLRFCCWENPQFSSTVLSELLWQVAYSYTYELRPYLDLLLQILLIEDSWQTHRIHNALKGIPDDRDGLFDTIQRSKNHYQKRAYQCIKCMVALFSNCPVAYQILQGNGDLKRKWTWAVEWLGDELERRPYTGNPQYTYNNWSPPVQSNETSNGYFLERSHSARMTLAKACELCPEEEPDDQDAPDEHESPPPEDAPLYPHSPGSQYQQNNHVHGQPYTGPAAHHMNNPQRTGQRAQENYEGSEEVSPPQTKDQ
Chain of UniProt P51784 (P51784 whole entry): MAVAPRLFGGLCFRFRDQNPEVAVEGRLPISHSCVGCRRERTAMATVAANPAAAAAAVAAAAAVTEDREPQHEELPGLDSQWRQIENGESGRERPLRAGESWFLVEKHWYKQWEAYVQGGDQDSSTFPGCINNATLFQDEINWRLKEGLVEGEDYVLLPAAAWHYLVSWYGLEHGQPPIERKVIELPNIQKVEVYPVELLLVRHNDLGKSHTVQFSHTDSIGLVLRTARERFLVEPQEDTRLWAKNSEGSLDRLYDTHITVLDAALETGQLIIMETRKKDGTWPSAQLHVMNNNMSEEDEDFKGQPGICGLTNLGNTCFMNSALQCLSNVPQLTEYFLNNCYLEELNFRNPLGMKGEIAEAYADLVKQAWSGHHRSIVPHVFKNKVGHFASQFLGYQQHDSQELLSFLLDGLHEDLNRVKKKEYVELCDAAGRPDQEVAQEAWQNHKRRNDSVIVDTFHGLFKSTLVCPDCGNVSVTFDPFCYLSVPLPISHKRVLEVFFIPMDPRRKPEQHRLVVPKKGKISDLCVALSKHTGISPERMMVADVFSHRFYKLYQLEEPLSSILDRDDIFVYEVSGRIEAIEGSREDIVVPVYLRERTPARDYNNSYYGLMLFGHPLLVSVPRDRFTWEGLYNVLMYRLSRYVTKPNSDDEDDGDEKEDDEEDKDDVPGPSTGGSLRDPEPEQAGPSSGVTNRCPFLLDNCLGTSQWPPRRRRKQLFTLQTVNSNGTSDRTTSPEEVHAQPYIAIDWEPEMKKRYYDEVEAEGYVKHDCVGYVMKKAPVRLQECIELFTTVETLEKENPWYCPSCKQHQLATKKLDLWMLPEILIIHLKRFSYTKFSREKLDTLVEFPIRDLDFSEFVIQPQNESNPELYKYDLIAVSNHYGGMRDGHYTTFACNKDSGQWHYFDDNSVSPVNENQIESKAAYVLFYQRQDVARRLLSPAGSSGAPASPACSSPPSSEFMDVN

Cc1nc(-c2cccc(NC(=O)CCl)c2)cs1
inactive: USP9X -0.362 | UniProt O00487 -0.0542 | UniProt O00507 -0.692 | UniProt P51784 -0.269 | UniProt Q5T2D3 -0.317 | UniProt Q8TE49 -0.655 | UniProt Q9P2H5 -0.193 | YOD1 -0.369
active: UniProt Q9UGI0 -1.43
